Results reported in PubChem BioAssay (NCI).
The panel holds about 83,000 compounds, 20% with a hit somewhere; the sample as a whole holds those more often.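 Percent growth is the endpoint: 0 to 100 indicates growth inhibition (40 means 60% inhibition), 0 means no net growth, and negative values indicate cell death.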 A number with no mark means an inactive call. Calls of active or inactive are those of the source. How the source made its calls: active means growth percent below 10; inactive means the rest.

Experiments:
Experiment in all cases: NCI-60 one-dose screen, 48 h (100 = growth as untreated, 0 = no growth, -100 = all killed)
Conditions in all cases: 10 µM
SK-MEL-2 melanoma = tested on: SK-MEL-2 melanoma
EKVX NSCLC = tested on: EKVX NSCLC
SN12C renal = tested on: SN12C renal
UO-31 renal = tested on: UO-31 renal
TK-10 renal = tested on: TK-10 renal
ACHN renal = tested on: ACHN renal
A498 renal = tested on: A498 renal
CCRF-CEM leukemia = tested on: CCRF-CEM leukemia
MOLT-4 leukemia = tested on: MOLT-4 leukemia
CAKI-1 renal = tested on: CAKI-1 renal

| Compound | growth (SK-MEL-2 melanoma) | growth (EKVX NSCLC) | growth (SN12C renal) | growth (UO-31 renal) | growth (TK-10 renal) [%] | growth (ACHN renal) | growth (A498 renal) | growth (CCRF-CEM leukemia) | growth (MOLT-4 leukemia) | growth (CAKI-1 renal) |
| --- | --- | --- | --- | --- | --- | --- | --- | --- | --- | --- |
| COc1cc(-c2nn(-c3cccc(NC(=O)NCCNC(=O)c4ccccc4)c3)cc2-c2ccncc2)ccc1Cl | -20.9% (active) | 34.2% | 25.2% | 13.6% | 36.3 | 12.2% | -3.29% (active) | 7.68% (active) | 4.74% (active) |  |
| CN(C)CCN(Cc1ccccc1)c1ccc2ccccc2n1 | 103% | 109% | 93.8% | 76.2% | 93.1 | 95.8% | 119% | 88.6% | 104% |  |
| CCOC(=O)c1cc(C(=O)c2cc(OC)c(OC)c(OC)c2)n2ncc3ccccc3c12 | 78.5% | 94.5% | 101% | 75.6% | 97.3 | 78.7% | 73.6% | 70.1% | 62% |  |
| COc1cc(C(=O)n2nc(-c3cc(OC)c(OC)c(OC)c3)nc2N)cc(OC)c1OC | 91.2% | 90.6% | 109% | 83.2% | 98.1 | 95.8% | 77.6% | 96.7% | 81.5% |  |
| CCOC(=O)c1cc(C(=O)c2cc(OC)c(OC)c(OC)c2)n2ccc(-c3cc[n+](CC(=O)c4cc(OC)c(OC)c(OC)c4)cc3)cc12 | 101% | 107% | 84.6% | 66.1% | 13.5 | 90.7% | 80.4% | -15% (active) | -9.13% (active) |  |
| O=C(CCl)Nc1ccc(Cc2ccc(NC(=O)CCl)cc2)cc1 | -20.6% (active) | -3.32% (active) | 31.6% | 54.5% | 83.6 | -20.1% (active) | 111% | 0.0611% (active) | -4.84% (active) |  |
| O=C(COc1cccc(/C=C2\CSc3ccc(Cl)cc3C2=O)c1)c1ccc(Cl)cc1 | 44.2% | 70.3% | 79.7% | -7.04% (active) | 127 | 81.7% | 91.3% | -26.1% (active) | -12.1% (active) |  |
| CC1(C)N=C(N)N=C(N)N1c1cccc(C#N)c1 | 79.1% | 67% | 94.3% | 77.9% | 62.4 | 37.1% | 69.8% | 35.7% | 31.2% |  |
| O=[N+]([O-])c1cc(Cl)cc(Cl)c1O | 103% | 96% | 101% | 84% | 95.1 | 99.4% | 106% | 98.7% | 106% |  |
| C=CCSC(CC)(CC)C(=O)NC | 109% | 104% | 101% | 94.4% | 102 | 107% | 104% | 101% | 93% |  |
| N#Cc1ccc(C(=O)CSc2nccc(Nc3ccc(C(=O)O)cc3)n2)cc1 | 106% | 108% | 103% | 84.7% | 110 | 107% | 95.7% | 94% | 104% |  |
| COc1cc2cc(Oc3ccc(NC(=O)c4ccc(Cl)c(C(F)(F)F)c4)cc3)c(C)nc2cc1OC | 31.2% | 18.8% | 24.1% | 18.3% |  | 26.6% | 24.3% | 19.9% |  | 21.6% |
| COc1cc(-c2nn(-c3cccc(NC(=O)CCNc4ccc(N5CCOCC5)cc4)c3)cc2-c2ccncc2)ccc1Cl | 10.3% | 39.4% | 27.6% | 27.3% | 24.7 | 15.8% | 18.3% | 10.9% | 3.1% (active) |  |
| NC1=NC(c2ccc(Cl)cc2)C2=C(N1)/C(=C/c1ccc(Cl)cc1)CCC2 (centres undefined) | 94.7% | 93.7% | 84.8% | 67.8% |  | 95.6% | 54.7% | 72.2% | 64.9% | 90.8% |
| CNC(=O)c1cc(Oc2ccc3c(c2)sc2nc(-c4ccc(N)cc4)cn23)ccn1 | 35.8% | 40.9% | 29.4% | 43.8% | 57.4 | 29.1% | 26.7% |  | 15% |  |
| O=C(CSc1nnc(-c2ccc(Cl)cc2)o1)Nc1ccc(C(=O)/C=C/c2ccc(Cl)cc2)cc1 | 101% | 129% | 95.9% | 69.4% | 118 | 114% | 94.7% |  | 92.6% |  |
| O=c1oc2c(cc1-c1ccc(F)cc1)C(O)Oc1ccccc1-2 (centres undefined) | 76.1% | 51.2% | 95.4% | 84.1% |  | 94.4% | 89.5% | 113% | 68.3% | 74% |
| CCCCCCCCCCCCCCCCCC[n+]1ccc2c(C)c3c(c(C)c2c1)c1cc(O)ccc1n3CC | -33.1% (active) | 19.5% | 1.79% (active) | 39.8% | 17.8 | 25.7% |  |  | 19% |  |
| COc1ccc(-c2nn(-c3cccc(Cl)c3)cc2-c2cc(-c3ccccc3)nc(N)n2)cc1 | 83.6% | 58.2% | 35.8% | 60.8% | 86 | 71.1% |  | 41.1% | 6.55% (active) |  |
| Clc1ccc(/C=C2\CCCC3C2=Nc2ccccc2NC3c2ccc(Cl)cc2)cc1 (centres undefined) | 92.1% | 89.3% | 85.3% | 70.7% |  | 97.3% | 67.2% | 75.9% | 65.8% | 91.3% |
| O=C(CCCSc1nc(-c2ccc(Cl)cc2)cc(-c2ccc(Cl)cc2)n1)NO | 20.8% | -19.7% (active) | 4.81% (active) | -34.9% (active) | 24.3 | 2.26% (active) | -3% (active) |  | 4.91% (active) |  |
| N#Cc1cnn(C(=O)c2nn(-c3ccc(Cl)cc3)cc2O)c1N | 1.93% (active) | 1.5% (active) | 26.5% | -3.61% (active) |  | 11.4% | 48.6% | -10.1% (active) | -14.4% (active) | -34.4% (active) |
| CSc1nc2c(c(=O)n1C)CN(Cc1ccccc1)C(=O)CN2 | 86.3% | 86% | 97.7% | 78.3% |  | 96.4% | 92.4% | 80.7% | 92.5% | 88.6% |
| CC1=NN(C(=O)c2nn(-c3ccc(Cl)cc3)cc2O)C(=O)C1 | 60.3% | 65.2% | 49.5% | 34.2% |  | 42% | 90.1% | 13.5% | 24.8% | 114% |
| N#CC1=C(N)Oc2cc(N)ccc2C1c1cccnc1 (centres undefined) | 97.4% | 96.5% | 98.5% | 84.8% | 119 | 96.7% | 93.5% |  | 89.6% |  |
| C[n+]1c2ccccc2nc2ccccc21 | -24.2% (active) | 54.9% | -27.8% (active) | 42.4% |  | 13.6% | 60% | -0.566% (active) | 24.9% | 15.3% |
| C=C1CCC2(C#N)[C@H]3[C@H](CC[C@@H]2C)[C@@H](C)C[C@@H](CC(C)(C)NC(=O)CN2CCC2=O)[C@H]13 (some centres undefined) | 64.4% | 52.6% | 57.1% | 47.3% |  | 65.6% | 92.1% |  |  | 56.4% |
| COc1cc2cc(Oc3ccc(NC(=O)c4cccc(C(F)(F)F)c4)cc3)c(C)nc2cc1OC | 38.8% | 18.6% | 36.9% | 22.8% |  | 33.9% | 0.391% (active) | 25.9% | 28.4% | 13.3% |
| CCN(CC)CCCC(Nc1c2ccc(Cl)cc2nc2ccc(OC)cc12)c1ccc(F)cc1 (centres undefined) | 116% | 40.2% | 25.7% | -43.3% (active) |  | -58.9% (active) | 59.5% | -18.5% (active) | 2.74% (active) | 87.6% |
| COc1cc(NC(=O)Nc2cnc(Nc3ccc(N4CCOCC4)cc3)nc2Oc2cccc(OC)c2)cc(OC)c1 | 40% | 66.5% | 43.3% | 6.12% (active) | 54.7 | 32.8% | 39.1% |  | 61.3% |  |
